About 83,000 compounds went through this panel and 20% of them were active in at least one assay; those are over-represented in the sample as a whole.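 Percent growth is the endpoint: 0 to 100 indicates growth inhibition (40 means 60% inhibition), 0 means no net growth, and negative values indicate cell death.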 Unmarked numbers belong to inactive results. Calls of active or inactive are those of the source. Rule for the calls: active = growth percent below 10; inactive = the rest.
Experiments:
Test in all cases: NCI-60 one-dose screen, 48 h (100 = growth as untreated, 0 = no growth, -100 = all killed)
Settings in all cases: 10 µM
[1] = test system: NCI-H226 lung
[2] = test system: HOP-62 NSCLC
[3] = test system: NCI-H460 lung
[4] = test system: NCI-H522 lung
[5] = test system: A549/ATCC NSCLC
[6] = test system: 786-0 renal
[7] = test system: COLO 205 colon
[8] = test system: DU-145 prostate
[9] = test system: K-562 leukemia
[10] = test system: MDA-MB-231 breast
[11] = test system: RXF 393 renal
[12] = test system: SF-268 CNS
[13] = test system: SF-295 CNS
[14] = test system: SF-539 CNS
[15] = test system: UACC-257 melanoma
[16] = test system: M14 melanoma
[17] = test system: HOP-92 NSCLC
[18] = test system: MALME-3M melanoma

SMILES | growth [1] | growth [2] | growth [3] | growth [4] | growth [5] | growth [6] | growth [7] | growth [8] | growth [9] | growth [10] | growth [11] | growth [12] | growth [13] | growth [14] | growth [15] | growth [16] | growth [17] | growth [18]
CCOC(=O)Cn1c(=O)c2sc3ncccc3c2n2nnc(-c3ccccc3)c12 | 103% | 95.4% | 125% | 92.2% | 107% | 99.9% | 104% | 119% | 96.4% | 87.2% | 112% | 112% | 110% | 105% | 108% | 99% | – | –
CC(C)(C)OC(=O)CC(S(=O)(=O)c1ccccc1)S(=O)(=O)c1ccccc1 | 94.5% | 103% | – | -36.4% (active) | 112% | 105% | -98.1% (active) | 94.2% | 43.9% | 103% | 69.4% | 102% | 110% | 107% | 91.9% | 116% | 122% | -41.1% (active)
COc1cc(-c2nn(-c3cccc(NC(=O)NCCNC(=O)c4cccc(C(F)(F)F)c4)c3)cc2-c2ccncc2)ccc1Cl | 70.8% | 59.6% | 18.7% | 24.4% | 31.3% | 17.4% | 39.7% | 48.9% | 8.57% (active) | 41.4% | 15.3% | 41.8% | 6.79% (active) | 22.2% | 51% | 15.3% | 42.5% | 52.6%
CCOC(=O)c1cc(C(=O)c2ccc(OC)c(OC)c2)n2ccncc12 | 101% | 106% | 106% | 74% | 99.3% | 106% | 115% | 102% | 87.5% | 91.4% | 106% | 109% | 102% | 99.3% | 102% | 102% | 94.9% | 112%
COc1ccc(/C=C2\CCCC3=C2N=C2SC(C)=CN2C3c2ccc(OC)cc2)cc1 (stereo unspecified) | 94.1% | 104% | 104% | 89.6% | 90.7% | 104% | 115% | 107% | 96.1% | 101% | 102% | 116% | 106% | 111% | 90.9% | 98.8% | – | 80%
CCOC(=O)CSc1nc(-c2cc(OC)ccc2OC)cc(-c2ccc(OC)cc2)c1C#N | 86.4% | – | 66.6% | 55.8% | 61.6% | 71.9% | 101% | 75.2% | 106% | 83.9% | 70.3% | 73.9% | 70.3% | 64.6% | – | 76.9% | – | 98.8%
S=C(SSC(=S)N(c1ccccc1)c1ccccc1)N(c1ccccc1)c1ccccc1 | 99.2% | 97.6% | 106% | 81.1% | 82% | 105% | 132% | 109% | 104% | 114% | 111% | 97.8% | 102% | 109% | 81.7% | 101% | 86.2% | 99%
CN1CCN(CCCn2c(=O)c3sc4ncccc4c3n3nnc(-c4ccccc4)c23)CC1 | 108% | 21.7% | -77.1% (active) | -83.9% (active) | 12% | 5.36% (active) | -96.5% (active) | 31.5% | -32.5% (active) | -45.5% (active) | -68.3% (active) | -10.8% (active) | -76.1% (active) | -90.5% (active) | -88.8% (active) | -82.7% (active) | 48.9% | –
